Test results reported in PubChem BioAssay (NCI).
Compounds without any hit were thinned out: in the full panel of roughly 79,000, 15% have a hit. Calls of active or inactive are those of the source. Cut-off read from the data, not from the text of the source: active = growth inhibition above about 70%; inactive = the rest.

Assays:
[1] = NCI Yeast Anticancer Drug Screen. Data for the rad50 strain (AID 155);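 note: 0% = growth of vehicle-only cultures of the same strain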; conditions: S. cerevisiae rad50 strain growth inhibition, hits give high values
Summary of the method: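 Relative growth inhibition (compound vs vehicle) was measured in yeast with a defined repair-gene alteration.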

[2] = NCI Yeast Anticancer Drug Screen. Data for the mec2-1 strain (AID 157); conditions: S. cerevisiae mec2-1 strain, hits give high values
Summary of the method: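 Mutant yeast (mec2-1) grown with compound; growth inhibition relative to vehicle control reported.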

[3] = NCI Yeast Anticancer Drug Screen. Data for the sgs1 mgt1 strain (AID 161);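 note: 0% = growth of cultures given vehicle only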; conditions: S. cerevisiae sgs1 mgt1 strain, hits give high values
Summary of the method: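 Compounds are added to genetically altered yeast, and growth is compared with cultures given vehicle alone to give percent inhibition.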

[4] = NCI Yeast Anticancer Drug Screen. Data for the cln2 rad14 strain (AID 165);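 note: 0% = growth equal to vehicle treated cultures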; conditions: S. cerevisiae cln2 rad14 strain, hits give high values
Summary of the method: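 Readout is yeast growth inhibition versus vehicle-treated controls, using a strain with cln2 and rad14 alterations exposed to compound.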

[5] = NCI Yeast Anticancer Drug Screen. Data for the bub3 strain (AID 167); conditions: S. cerevisiae bub3 mutant strain, hits give high values
Summary of the method: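 Screening used yeast with an engineered genetic alteration affecting cell cycle control. Compound-exposed cultures were compared with vehicle cultures, and reduced growth was taken as inhibition.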

[6] = NCI Yeast Anticancer Drug Screen. Data for the mlh1 rad18 strain (AID 175); conditions: S. cerevisiae mlh1 rad18 strain growth inhibition, hits give high values
Summary of the method: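 Genetically defined yeast (DNA repair-deficient) exposed to compounds; growth inhibition determined relative to vehicle.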

[7] = at 5.0 µM (retest, dose inferred, filed as 0.5)
[8] = at 50.0 µM (retest, dose inferred, filed as 5.0)

Measured: growth inhibition

CCCCC(CC)C(O)C(=O)O (stereo not given)
inactive: [1]; [7] 2% | [1]; [8] 30% | [1]; at 50.0 µM 46.8% | [2]; [7] -1% | [2]; [8] 27% | [2]; at 50.0 µM 45.7% | [3]; [7] 4% | [3]; [8] 4% | [3]; at 50.0 µM 40.4% | [4]; [7] 6% | [4]; [8] 32% | [4]; at 50.0 µM 26.6% | [5]; [7] 1% | [5]; [8] 26% | [5]; at 50.0 µM 33.9% | [6]; [7] -2% | [6]; [8] 31% | [6]; at 50.0 µM 54.4%

Cc1[nH]c(=O)[nH]c(=O)c1CN(C)Cc1cc(Cl)cc(Cl)c1O
active: [1]; [8] 70% | [3]; [8] 95% | [3]; at 50.0 µM 77.4% | [6]; [8] 82% | [6]; at 50.0 µM 77.5%
inactive: [1]; [7] -4% | [1]; at 50.0 µM 53.1% | [2]; [7] -8% | [2]; [8] 55% | [2]; at 50.0 µM 26.9% | [3]; [7] 0% | [4]; [7] -3% | [4]; [8] 43% | [4]; at 50.0 µM 22% | [5]; [7] -8% | [5]; [8] 46% | [5]; at 50.0 µM 30.1% | [6]; [7] -3%

CC1CCC2(CC1)OCC(C)O2 (stereo not given)
inactive: [1]; [7] 4% | [1]; [8] 1% | [1]; at 50.0 µM -19.9% | [2]; [7] 16% | [2]; [8] 5% | [2]; at 50.0 µM 5.45% | [3]; [7] -2% | [3]; [8] -12% | [3]; at 50.0 µM -24.4% | [4]; [7] 26% | [4]; [8] 15% | [4]; at 50.0 µM 19.8% | [5]; [7] 27% | [5]; [8] 34% | [5]; at 50.0 µM -0.9% | [6]; [7] 7% | [6]; [8] 1% | [6]; at 50.0 µM -8.8%

CCCCC#CCOC(=O)c1cc([N+](=O)[O-])cc([N+](=O)[O-])c1
active: [1]; [7] 97% | [1]; [8] 99% | [1]; at 50.0 µM 99.2% | [2]; [7] 99% | [2]; [8] 100% | [2]; at 50.0 µM 98.5% | [3]; [7] 99% | [3]; [8] 99% | [3]; at 50.0 µM 99.8% | [4]; [8] 99% | [4]; at 50.0 µM 99.3% | [5]; [7] 96% | [5]; [8] 100% | [5]; at 50.0 µM 99.3% | [6]; [7] 98% | [6]; [8] 99% | [6]; at 50.0 µM 98.8%
inactive: [4]; [7] 67%

CC(C)=CCc1c(O)cc(O)c2c1OC(c1ccc(O)cc1)C(O)C2=O (stereo not given)
inactive: [1]; [7] -9% | [2]; [7] 1% | [3]; [7] -4% | [4]; [7] 20% | [5]; [7] 5% | [6]; [7] -2%
active: [1]; [8] 98% | [1]; at 50.0 µM 93.2% | [2]; [8] 99% | [2]; at 50.0 µM 94% | [3]; [8] 99% | [3]; at 50.0 µM 93.8% | [4]; [8] 99% | [4]; at 50.0 µM 91.5% | [5]; [8] 99% | [5]; at 50.0 µM 92% | [6]; [8] 99% | [6]; at 50.0 µM 92.5%

O=C1CSC(=S)N1Cc1ccncc1
inactive: [1]; [7] 2% | [1]; [8] 38% | [1]; at 50.0 µM 39.1% | [2]; [7] -14% | [2]; [8] 37% | [2]; at 50.0 µM 40.9% | [3]; [7] -8% | [3]; [8] 25% | [3]; at 50.0 µM 57.5% | [4]; [7] 24% | [4]; [8] 31% | [4]; at 50.0 µM 18.6% | [5]; [7] 12% | [5]; [8] 29% | [5]; at 50.0 µM 65.5% | [6]; [7] -16% | [6]; at 50.0 µM 39.3%
active: [6]; [8] 71%

COc1ccc(OC)c(/C=C2/C(=O)ON=C2C)c1
inactive: [1]; [7] -14% | [1]; [8] 7% | [1]; at 50.0 µM 42.4% | [2]; [7] -11% | [2]; [8] 5% | [2]; at 50.0 µM 54.4% | [3]; [7] 1% | [3]; [8] 27% | [4]; [7] 0% | [4]; [8] 14% | [4]; at 50.0 µM 22% | [5]; [7] 11% | [5]; [8] 23% | [5]; at 50.0 µM 43.5% | [6]; [7] 8% | [6]; [8] 23% | [6]; at 50.0 µM 22.7%
active: [3]; at 50.0 µM 70%

CC1=CC(C)(C)Nc2cc(N)ccc21
inactive: [1]; [7] -166% | [1]; [8] -193% | [1]; at 50.0 µM 50.5% | [2]; [7] -49% | [2]; [8] -65% | [2]; at 50.0 µM 20.6% | [3]; [7] -64% | [3]; [8] -72% | [3]; at 50.0 µM 43.8% | [4]; [7] -54% | [4]; [8] -82% | [4]; at 50.0 µM -35.5% | [5]; [7] -74% | [5]; [8] -85% | [5]; at 50.0 µM 39.3% | [6]; [7] -148% | [6]; [8] -136% | [6]; at 50.0 µM 54.5%

CN1c2ccccc2C(=O)NC1c1ccc([N+](=O)[O-])s1 (stereo not given)
active: [3]; at 50.0 µM 71.8% | [6]; at 50.0 µM 73.1%
inactive: [1]; [7] -9% | [1]; [8] 53% | [1]; at 50.0 µM 63.5% | [2]; [7] 7% | [2]; [8] 8% | [2]; at 50.0 µM 41% | [3]; [7] -19% | [3]; [8] 32% | [4]; [7] 11% | [4]; [8] 23% | [4]; at 50.0 µM 33.4% | [5]; [7] -47% | [5]; [8] 35% | [5]; at 50.0 µM 57% | [6]; [7] -22% | [6]; [8] 63%

CCCC/C(=N/Nc1ccc([N+](=O)[O-])cc1)C(=O)O
active: [1]; [8] 97% | [1]; at 50.0 µM 71.5% | [2]; [8] 95% | [3]; [8] 97% | [3]; at 50.0 µM 75% | [5]; [8] 98% | [5]; at 50.0 µM 82% | [6]; [8] 98%
inactive: [1]; [7] 14% | [2]; [7] 8% | [2]; at 50.0 µM 24.3% | [3]; [7] 14% | [4]; [7] -3% | [4]; [8] 60% | [4]; at 50.0 µM 24.5% | [5]; [7] 18% | [6]; [7] 21% | [6]; at 50.0 µM 57.4%
